Drawing on PubChem BioAssay, this text covers AC50, outcome and IC50 for 22 compounds.

Experiment [1] in a line: growth inhibition of DIPG glioma cells, dose response, cell-based, SU-DIPG-XVII, MIPE5.0, CellTiter-Glo, qHTS (AID 1347060).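 On AC50: cells exposed to compound for 48 hours before viability readout.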 Conditions: SU-DIPG-XVII viability, CellTiter-Glo ATP luminescence. For orientation: ATP-based viability assays read luminescence as a measure of living cells.
A short description of experiment [2]: growth inhibition of DIPG glioma cells, dose response, cell-based, SU-DIPG-XIII, MIPE5.0, CellTiter-Glo, qHTS (AID 1347064; cut-off not given, nearly all actives have AC50 up to about 23 µM;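 on AC50: cells exposed to compound for 48 hours before the viability read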). Conditions: SU-DIPG-XIII viability, CellTiter-Glo ATP luminescence.
Experiment [3] in a line: viability loss in pontine glioma line – cell-based, SU-DIPG-XXV, MIPE5.0, CellTiter-Glo, qHTS, dose response (AID 1347065).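 Further: cells exposed to compound for 48 hours before ATP readout.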 Conditions: CellTiter-Glo ATP luminescence.
Experiment [4] can be described thus: JHH-DIPG-1 glioma cell viability, MIPE5.0 library, CellTiter-Glo luminescence, qHTS (AID 1347067).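 Further: cells exposed to compound for 48 hours before readout.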 Conditions: JHH-DIPG-1 glioma viability, CellTiter-Glo ATP luminescence.
Experiment [5] in a line: SU-DIPG-XXV glioma cell viability, MIPE5.0 library, qHTS (AID 1347068; cut-off not given, nearly all actives have IC50 up to about 30 µM;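 on IC50: cells exposed to compound for 48 hours before viability readout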). Background: Quantitative high-throughput screening tests each substance at several concentrations.

The AC50 is the midpoint of the concentration-response curve, whichever way the signal moves. By IC50 is commonly meant the concentration at which inhibition is half-maximal.

Structures are written as SMILES. Inconclusive results are not listed. The source made the active and inactive calls. Unless noted, cut-off not given; nearly all actives show AC50 up to about 26 µM.

Consider `CCCC(CCC)C(=O)Nc1ccn([C@@H]2O[C@H](CO)[C@@H](O)C2(F)F)c(=O)n1`, for which the AC50 in experiment [1] is 4.68 µM (active). In addition, the result in experiment [2], in experiment [3], in experiment [4] and in experiment [5] was inactive.

Regarding `CC(C)n1cc(-c2ccc3c(c2)N(C)CC3)c2c(NS(=O)(=O)c3ccn(C)n3)ccnc21`, the result in experiment [1], in experiment [2], in experiment [3], in experiment [4] and in experiment [5] was inactive.

For the compound `NC(=O)c1ccccc1Nc1ccnc(Nc2cccc(O)c2)n1`, the AC50 in experiment [1] is 2.63 µM (active); in experiment [2], 5.25 µM (active); in experiment [3] it was 1.32 µM (active); in experiment [4] it was 18.6 µM (active). In experiment [5], the IC50 was 4.68 µM (active).

For `CCN1CCN(Cc2ccc(NC(=O)c3ccc(C)c(/C=C/c4cnc5[nH]ccc5c4OC)c3)cc2C(F)(F)F)CC1`, the half-maximal activity concentration (AC50) in experiment [1] was 1.86 µM (active); in experiment [2], 2.35 µM (active); in experiment [3], 2.09 µM (active); in experiment [4], 3.72 µM (active). Also, the half-inhibitory concentration (IC50) in experiment [5] is 3.72 µM (active).

Take `CC(=O)N1CCC[C@H]1C(=O)N[C@@H](Cc1cnc[nH]1)C(=O)N[C@@H](CO)C(=O)N[C@@H](CS)C(=O)N[C@@H](CC(N)=O)C(N)=O`: the result in experiment [1], in experiment [2], in experiment [3], in experiment [4] and in experiment [5] was inactive.

Consider `C=C1C[C@@H]2CC[C@@]34C[C@H]5O[C@H]6[C@@H](O3)[C@H]3O[C@H](CC[C@@H]3O[C@H]6[C@H]5O4)CC(=O)C[C@@H]3[C@@H](OC)[C@@H](C[C@H](O)CN)O[C@H]3C[C@H]3O[C@@H](CC[C@@H]1O2)C[C@@H](C)C3=C`, for which the AC50 is 0.0027 µM (active) in experiment [1], 0.0428 µM (active) in experiment [2], 0.00121 µM (active) in experiment [3] and 0.00959 µM (active) in experiment [4]. In addition, in experiment [5], the 50% inhibitory concentration (IC50) is 0.00959 µM (active).

For `CN(C)C/C=C/C(=O)Nc1ccc(C(=O)N2CCC[C@@H](Nc3ncc(Cl)c(-c4c[nH]c5ccccc45)n3)C2)cc1`, the AC50 in experiment [1] was 0.59 µM (active); in experiment [2] it was 0.295 µM (active); in experiment [3], 0.235 µM (active); in experiment [4] it was 0.332 µM (active). In experiment [5], the IC50 was 0.833 µM (active).

For `CC(=O)Nc1cc(Oc2ccc3c(nc(Nc4ccc(F)cc4F)n3C)c2C)ccn1`, the AC50 is 0.372 µM (active) in experiment [1], 4.17 µM (active) in experiment [2], 0.118 µM (active) in experiment [3] and 0.525 µM (active) in experiment [4]. The half-inhibitory concentration (IC50) in experiment [5] was 1.05 µM (active).

In the case of `COc1cc(N2CCC(N3CCN(C)CC3)CC2)ccc1Nc1ncc(Cl)c(Nc2ccccc2P(C)(C)=O)n1`, the concentration at half-maximal activity (AC50) in experiment [1] was 0.105 µM (active); in experiment [2] it was 0.332 µM (active); in experiment [3], 0.186 µM (active); in experiment [4], 1.18 µM (active). Moreover, the IC50 in experiment [5] was 1.05 µM (active).

Consider `COC[C@@H](c1ccc(C(F)(F)F)cc1)N1CCN(C2(C)CCN(C(=O)c3c(C)ncnc3C)CC2)C[C@@H]1C`, for which the compound was called inactive in experiment [1], in experiment [2], in experiment [3], in experiment [4] and in experiment [5].

With `c1ccc2c(-c3cnn4cc(-c5ccc(OCCN6CCOCC6)cc5)cnc34)ccnc2c1`, the AC50 in experiment [1] was 12.9 µM (active); in experiment [2] it was 14.4 µM (active); in experiment [3] it was 9.1 µM (active); in experiment [4], 10.2 µM (active). The compound was called inactive in experiment [5].

On to `O=C(Nc1cnn2ccc(N3CCC[C@@H]3c3cc(F)ccc3F)nc12)N1CC[C@H](O)C1`, for which the compound was called inactive in experiment [1], in experiment [2], in experiment [3], in experiment [4] and in experiment [5].

Take `CS(=O)(=O)N1CCC(NC(=O)c2[nH]ncc2NC(=O)c2c(Cl)cccc2Cl)CC1`: the AC50 in experiment [1] was 3.32 µM (active); in experiment [2], 4.17 µM (active); in experiment [3], 4.17 µM (active); in experiment [4] it was 4.17 µM (active). The IC50 in experiment [5] was 4.68 µM (active).

As to `OC1CCC(Oc2cccc3cnc(Nc4ccc5nc[nH]c5c4)nc23)CC1` (stereo not given), the concentration at half-maximal activity (AC50) is 0.833 µM (active) in experiment [1], 2.09 µM (active) in experiment [2], 0.661 µM (active) in experiment [3] and 1.32 µM (active) in experiment [4]. Also, in experiment [5], the IC50 is 1.05 µM (active).

Regarding `Cc1cnc(Nc2ccc(F)cc2Cl)nc1-c1c[nH]c(C(=O)NC(CO)c2cccc(Cl)c2)c1` (stereo not given), the concentration at half-maximal activity (AC50) is 3.32 µM (active) in experiment [1], 5.9 µM (active) in experiment [2], 2.09 µM (active) in experiment [3] and 2.63 µM (active) in experiment [4]. For the same compound, in experiment [5], the half-maximal inhibitory concentration (IC50) is 10.5 µM (active).

With `COC(=O)N(CC(=O)O)Cc1cccc(OCc2nc(-c3ccc(Cl)cc3)oc2C)c1`, the result in experiment [1], in experiment [2], in experiment [3], in experiment [4] and in experiment [5] was inactive.

Turning to `C=CC(=O)Nc1cc(N2CCN(CC)CC2)ccc1Nc1cc(N(C)C(=O)Nc2c(Cl)c(OC)cc(OC)c2Cl)ncn1`, the AC50 was 14.8 µM (active) in experiment [1], 14.8 µM (active) in experiment [2], 18.6 µM (active) in experiment [3] and 20.9 µM (active) in experiment [4]. Also, in experiment [5], the compound was classed as inactive.

In the case of `COc1ccc(Cl)cc1-c1cc(=O)[nH]c(=S)n1CC(N)=O`, the outcome in experiment [1], in experiment [2], in experiment [3], in experiment [4] and in experiment [5] was inactive.

Turning to `Cc1[nH]cnc1CN1CCN(C(=O)N[C@@H](CC(C)C)C(=O)O)[C@@H](Cc2ccccc2)C1=O`, the call in experiment [1], in experiment [2], in experiment [3], in experiment [4] and in experiment [5] was inactive.

Regarding `CS(=O)(=O)c1ccc(Oc2cc(F)cc(C#N)c2)c2c1[C@H](O)C(F)(F)C2`, the call in experiment [1], in experiment [2], in experiment [3], in experiment [4] and in experiment [5] was inactive.

Turning to `CCS(=O)(=O)N1CCC([C@@H](C)n2c(C)c(C(=O)NCc3c(OC)cc(C)[nH]c3=O)c3ccccc32)CC1`, the compound was classed as inactive in experiment [1], in experiment [2], in experiment [3], in experiment [4] and in experiment [5].

With `Cn1ncc(Cl)c1-c1cc(C(=O)NC(CN)Cc2ccc(F)c(F)c2)oc1Cl` (stereo not given), the concentration at half-maximal activity (AC50) in experiment [1] is 14.8 µM (active); in experiment [2], 5.9 µM (active); in experiment [3], 0.661 µM (active); in experiment [4], 18.6 µM (active). In addition, the IC50 in experiment [5] was 16.6 µM (active).
